In test [1] the test system is Wnt5a (protein binding on small-molecule microarray). Put plainly: Wnt5a binders on small-molecule microarray, primary screen, biophysical, 635/667 nm fluorescence (AID 1142).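 Also: fluorescence read at 667 nm with signal to noise per printed feature.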 As to conditions: 635 nm fluorescence, higher = more signal.
Test [2] can be described thus: cell viability in Huh7 cells, primary screen, cytotoxicity control for HCV replication inhibitor project, CellTiter-Glo luminescence, basal, 48 h (AID 1143).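 Also: Huh7 hepatoma cells carrying a hepatitis C replication reporter with no stimulus; test concentration not given here.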 As to conditions: Huh7 HCV replicon, higher = more signal, called active from +8 up or from −8 down.
Test [3] is described as follows: P. aeruginosa biofilm formation inhibitors, primary screen, PAO1 strain, BacTiter-Glo luminescence, LB-PBS (AID 1144). The note with it: 12 h, higher = more signal.
The nature of test [4]: CREB reporter modulators without forskolin, primary screen, cell-based, PC12, CRE-LacZ reporter, unstimulated (AID 1145). As to conditions: no forskolin, luminescence, 4.5 h, higher = more signal, called active from +8 up or from −8 down.
Test [5] is described as follows: CREB reporter modulators under forskolin, primary screen, cell-based, PC12, CRE-LacZ reporter, forskolin-stimulated (AID 1146).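 Also: PC12 cells with 6xCRE LacZ reporter stimulated by forskolin 10 µM; beta-galactosidase reporter signal reflecting CREB driven transcription.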 The note with it: luminescence, 4.5 h, higher = more signal, called active from +8 up or from −8 down.
Test [6] concerns the target Streptavidin (Streptomyces avidinii) (UniProt P22629). Put plainly: streptavidin binders on small-molecule microarray, primary screen, artefact control for SMM compound annotation, biophysical, 635/667 nm fluorescence (AID 1147).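 Also: signal reflects streptavidin binding to arrayed compounds as a control protein.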 As to conditions: streptavidin binding, higher = more signal.
Test [7] is described as follows: small-molecule binders of probe aInhba, primary screen, biochemical, small-molecule microarray, 635/667 nm fluorescence (AID 1148).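 Also: score merges 667nm spot fluorescence with signal-to-noise for antibody binding to printed compounds.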 As to conditions: higher = more signal.
The target of test [8] is Torsin-1A (Homo sapiens) (UniProt O14656). Briefly: torsin A binders from cell lysate, primary screen, small-molecule microarray, wild-type, 635/667 nm (AID 1149). The note with it: COS7 hTOR1A-WT lysate, 635 nm fluorescence, higher = more signal.
Test [9] shares this target. Put plainly: small-molecule binders of mutant TOR1A in lysate, primary screen, cell lysate, small-molecule microarray, COS7 lysate, 635/667 nm fluorescence (AID 1150).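 Also: score pools 667 nm emission and signal to noise measuring lysate protein binding.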 The note with it: COS7 hTOR1A mutant lysate, 635 nm fluorescence, higher = more signal.
The subject of test [10] is Sonic hedgehog protein (Shh). Put plainly: small-molecule binders of Shh protein, primary screen, biochemical, small-molecule microarray, 635/667 nm fluorescence (AID 1151).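 Also: Shh protein binding to compounds spotted on small-molecule microarray slides; score combines spot fluorescence intensity with signal-to-noise across triplicate slides.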 The note with it: small-molecule microarray binding, 635 nm fluorescence; higher = more signal.
Test [11] in a line: E. coli DRC41 culture turbidity changes, primary screen, E. coli filamentation inducer project, strain DRC41, OD650, 48 h (AID 1152).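 Also: E. coli MC1000 strain DRC41 lacking acrAB efflux pump and sulA.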 As to conditions: E. coli DRC41 (acrAB sulA), higher = more signal, called active from +8 up or from −8 down.
Test [12] is described as follows: small-molecule binders of probe aLefty1, primary screen, biochemical, small-molecule microarray, 635/667 nm fluorescence (AID 1153).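 Also: score merges spot fluorescence with signal-to-noise ratio from the scanned slide images.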 As to conditions: higher = more signal.
The nature of test [13]: PSAC antagonists in infected red cells, primary screen, cell-based, P. falciparum Indochina, OD700, 1 h (AID 1154). The note with it: P. falciparum Indochina infected RBC osmotic lysis, higher = more signal, called active from +8 up or from −8 down.
Test [14] in a line: PSAC antagonists in infected red cells, primary screen, cell-based, P. falciparum Indochina, OD700, 2 h (AID 1155).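 Also: lysis reports solute entry through the parasite surface anion channel PSAC; channel blockers reduce lysis of infected cells.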 The note with it: P. falciparum Indochina infected erythrocytes, osmotic lysis OD700; higher = more signal, called active from +8 up or from −8 down.
Test [15] is described as follows: osmotic lysis modulators in infected erythrocytes, primary screen, PSAC antagonist project, cell-based, P. falciparum Indochina, OD700, 3 h (AID 1156). The note with it: higher = more signal, called active from +8 up or from −8 down.
Test [16] is described as follows: PSAC antagonists in infected red cells, primary screen, cell-based, P. falciparum Indochina, OD700, 18 h (AID 1157). As to conditions: P. falciparum Indochina infected erythrocytes, osmotic lysis OD700, 18 h; higher = more signal, called active from +8 up or from −8 down.
The nature of test [17]: modulators of S6 phosphorylation in cells, primary screen, cell-based, A549, cytoblot, luminescence, serum-stimulated (AID 1158).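 Also: serum-stimulated A549 lung adenocarcinoma cells; signal is phosphorylated S6 detected by cytoblot immunostaining with HRP secondary.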 As to conditions: A549 phospho-S6 cytoblot, 5 h, higher = more signal.
Test [18] has as its target NADPH oxidase 2 (Homo sapiens) (UniProt P04839). Briefly: NOX2-dependent H2O2 signal modulators, primary screen, NOX inhibitor project, cell-based, HEK293-NOX2, PMA-stimulated, Amplex Red fluorescence (AID 1159). Also: test concentration not given here. As to conditions: 45 min, higher = more signal, called active from +8 up or from −8 down.
Test [19] addresses NADPH oxidase 4 (Homo sapiens) (UniProt Q9NPH5). Briefly: NOX4-dependent H2O2 signal modulators, primary screen, NOX inhibitor project, cell-based, HEK293-NOX4, tetracycline-induced, Amplex Red fluorescence (AID 1160). The note with it: 45 min, higher = more signal, called active from +8 up or from −8 down.
In test [20] the target is NADPH oxidase 5 (Homo sapiens) (UniProt Q96PH1). Briefly: NOX5-dependent H2O2 signal modulators, primary screen, NOX inhibitor project, cell-based, HEK293-NOX5, Amplex Red fluorescence (AID 1161). The note with it: HEK293-NOX5, ionomycin, 45 min, higher = more signal.

The source made the active and inactive calls. Unless noted, no rule for the calls is given here.

The values that follow come from PubChem BioAssay.

NADPH oxidase 4 (Homo sapiens), sequence (Q9NPH5 whole entry, looked up): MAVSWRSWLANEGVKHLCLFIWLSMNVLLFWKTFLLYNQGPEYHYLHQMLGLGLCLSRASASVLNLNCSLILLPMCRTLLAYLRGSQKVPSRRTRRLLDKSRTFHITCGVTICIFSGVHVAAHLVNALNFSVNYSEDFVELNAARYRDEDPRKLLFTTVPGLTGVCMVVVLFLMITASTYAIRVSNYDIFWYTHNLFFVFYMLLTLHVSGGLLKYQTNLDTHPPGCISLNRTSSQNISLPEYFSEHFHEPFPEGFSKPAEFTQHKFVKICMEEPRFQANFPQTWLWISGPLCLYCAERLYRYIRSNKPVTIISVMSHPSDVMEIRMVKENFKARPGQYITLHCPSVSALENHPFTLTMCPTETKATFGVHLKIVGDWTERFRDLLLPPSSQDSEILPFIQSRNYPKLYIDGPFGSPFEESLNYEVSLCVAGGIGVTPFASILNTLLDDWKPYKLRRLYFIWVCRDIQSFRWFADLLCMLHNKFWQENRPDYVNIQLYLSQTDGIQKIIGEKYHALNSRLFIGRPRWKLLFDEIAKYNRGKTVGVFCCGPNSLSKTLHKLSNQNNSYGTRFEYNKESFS
Torsin-1A (Homo sapiens), sequence (O14656 whole entry, looked up): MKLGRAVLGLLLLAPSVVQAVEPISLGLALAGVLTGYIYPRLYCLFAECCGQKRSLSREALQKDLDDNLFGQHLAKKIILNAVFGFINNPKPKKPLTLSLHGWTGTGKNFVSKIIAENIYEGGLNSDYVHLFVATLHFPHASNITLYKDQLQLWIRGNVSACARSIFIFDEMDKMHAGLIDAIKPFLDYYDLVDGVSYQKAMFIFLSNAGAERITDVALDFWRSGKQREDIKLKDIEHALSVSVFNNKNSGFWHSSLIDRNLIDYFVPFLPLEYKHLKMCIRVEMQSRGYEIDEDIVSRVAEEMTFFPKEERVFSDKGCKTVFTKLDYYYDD
Streptavidin (Streptomyces avidinii), sequence (P22629 whole entry, looked up): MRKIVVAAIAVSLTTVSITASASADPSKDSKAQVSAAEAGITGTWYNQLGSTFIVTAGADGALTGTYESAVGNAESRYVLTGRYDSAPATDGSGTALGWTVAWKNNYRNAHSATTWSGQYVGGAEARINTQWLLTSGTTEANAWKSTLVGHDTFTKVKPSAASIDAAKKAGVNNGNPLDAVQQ
NADPH oxidase 2 (Homo sapiens), sequence (P04839 whole entry, looked up): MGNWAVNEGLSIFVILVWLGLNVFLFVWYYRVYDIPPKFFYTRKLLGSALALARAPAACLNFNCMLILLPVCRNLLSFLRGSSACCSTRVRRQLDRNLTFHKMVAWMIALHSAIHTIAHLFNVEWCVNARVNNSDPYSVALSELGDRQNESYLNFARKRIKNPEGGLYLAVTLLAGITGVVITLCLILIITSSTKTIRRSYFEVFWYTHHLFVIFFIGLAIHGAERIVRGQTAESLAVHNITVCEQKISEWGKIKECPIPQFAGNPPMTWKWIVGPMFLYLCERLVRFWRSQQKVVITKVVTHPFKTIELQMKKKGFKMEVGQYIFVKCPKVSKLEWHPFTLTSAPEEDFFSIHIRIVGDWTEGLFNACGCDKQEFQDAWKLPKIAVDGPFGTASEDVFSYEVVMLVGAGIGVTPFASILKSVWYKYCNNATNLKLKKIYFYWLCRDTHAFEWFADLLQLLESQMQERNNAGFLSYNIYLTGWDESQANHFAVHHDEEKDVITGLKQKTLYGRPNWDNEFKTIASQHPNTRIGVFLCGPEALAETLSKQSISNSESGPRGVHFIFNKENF
NADPH oxidase 5 (Homo sapiens), sequence (Q96PH1 whole entry, looked up): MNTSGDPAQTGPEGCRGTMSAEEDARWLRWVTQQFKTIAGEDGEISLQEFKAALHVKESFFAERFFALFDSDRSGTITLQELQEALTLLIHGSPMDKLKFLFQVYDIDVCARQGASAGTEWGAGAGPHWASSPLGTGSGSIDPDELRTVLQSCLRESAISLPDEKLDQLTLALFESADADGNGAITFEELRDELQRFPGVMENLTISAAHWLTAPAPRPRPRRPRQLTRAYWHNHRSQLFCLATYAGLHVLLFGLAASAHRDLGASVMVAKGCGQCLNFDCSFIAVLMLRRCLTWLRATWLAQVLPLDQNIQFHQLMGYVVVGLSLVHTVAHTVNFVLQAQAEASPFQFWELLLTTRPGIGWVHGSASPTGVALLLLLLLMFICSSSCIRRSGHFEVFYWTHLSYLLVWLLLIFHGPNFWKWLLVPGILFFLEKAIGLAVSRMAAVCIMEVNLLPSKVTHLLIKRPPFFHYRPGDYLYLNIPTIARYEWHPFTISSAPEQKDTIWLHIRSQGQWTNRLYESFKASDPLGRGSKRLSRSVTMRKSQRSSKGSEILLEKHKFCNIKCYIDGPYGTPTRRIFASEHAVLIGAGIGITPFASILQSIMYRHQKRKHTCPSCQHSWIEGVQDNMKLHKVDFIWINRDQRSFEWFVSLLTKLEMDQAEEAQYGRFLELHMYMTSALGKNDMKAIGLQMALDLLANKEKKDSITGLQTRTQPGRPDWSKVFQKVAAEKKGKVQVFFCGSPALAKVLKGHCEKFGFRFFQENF

As to `C=CC[C@H](OC(=O)Nc1ccc(SC)cc1)c1ccc(O)c2ccccc12`, the composite z-score was 0.336 in test [1]; 1.61 in test [6]; -0.101 in test [7]; 0.557 in test [8]; 0.465 in test [9]; 1.76 in test [10]. In [12], this compound displayed a composite z-score of 0.27. Further, the z-score was -6.78 (inactive) in test [2]; -0.921 (inactive) in [3]; 4.1 (inactive) in test [4]; 3.2 (inactive) in test [5]; -1.2 (inactive) in test [11]; 29.5 (active) in test [13]. The z-score in test [14] was 16.8 (active); in test [15] it was 2.22 (inactive); in [16], 1.63 (inactive); in test [17], 0.76; in test [18], -5.83 (inactive); in test [19], -1.41 (inactive). The compound further came in with a z-score in test [20] of -0.0589.
With `C=CCC(OC(C)=O)[C@@H]1[C@@H](N(Cc2cc3ccccc3o2)C(=O)Cc2ccc(F)cc2)c2cc(OCCCO)ccc2N1C(=O)Cc1ccc2ccccc2c1` (stereo not given in full), the composite z-score in [1] was -0.314; in [6], 0.655; in test [7], -0.0963; in test [8], -1.16; in [9], -0.337; in [10], 0.0162. In addition, the composite z-score in test [12] came to 0.051. The z-score in test [2] was -0.327 (inactive); in test [3] it was -0.467 (inactive); in [4] it was 2.08 (inactive); in test [5] it was 0.926 (inactive); in test [11], -1.06 (inactive); in [13] it was 1.23 (inactive). Also, the z-score was 0.62 (inactive) in [14]; -0.621 (inactive) in test [15]; 0.184 (inactive) in [16]; -0.213 in [17]; 0.682 (inactive) in test [18]; 0.88 (inactive) in [19]. Also, the z-score in test [20] came out at 1.86.
On to `O=C(c1ccccc1)N1C(=O)[C@]2(Cc3ccccc31)N=C(c1ccc(OCCCO)cc1)O[C@@H]2c1ccccc1`, for which the composite z-score in test [1] is 1.09; in test [6], 0.431; in test [7], -0.0361; in test [8] it was 0.357; in test [9] it was 0.562; in [10], 2.09. Also, the composite z-score in test [12] was determined as 0.297. The z-score in [2] is -5.16 (inactive); in test [3] it was -0.378 (inactive); in [4], 2.67 (inactive); in test [5], 2.1 (inactive); in test [11], -0.857 (inactive); in [13], 21.9 (active). Besides, the z-score is 8.53 (active) in test [14]; 0.0521 (inactive) in test [15]; 1.35 (inactive) in test [16]; -0.203 in test [17]; 0.491 (inactive) in test [18]; -0.703 (inactive) in test [19]. In test [20], the z-score is -1.77.
Take `CC1CC/C=C\[C@H]2OC34C=CCN(C(C)(C)C)C(=O)[C@H]3N(CCCCCO)C(=O)[C@@H]4C2C(=O)O1` (stereo not given in full): the composite z-score in test [1] is -0.427; in [6], -0.719; in test [7] it was -0.253; in test [8], -0.201; in [9] it was -1.33; in [10], 0.353. The composite z-score in test [12] was -0.0984. In addition, the z-score in [2] was 0.356 (inactive); in test [3], 0.477 (inactive); in test [4], -0.35 (inactive); in test [5], -0.928 (inactive); in [11], -0.121 (inactive); in test [13], 0.204 (inactive). Further, the z-score in test [14] was 0.437 (inactive); in test [15], -0.136 (inactive); in test [16], 0.21 (inactive); in test [17], -0.333; in test [18] it was 0.673 (inactive); in [19] it was -0.225 (inactive). The same compound displayed a z-score in [20] of 1.3.
